# Source: PubChem (several laboratories)
# The list is not random: actives were taken first. Their share in the collection is about 3.1%.
# Calb FLC: C. albicans growth modulation with fluconazole; C. albicans CaCi-2 (fluconazole-resistant clinical isolate) + fluconazole, Alamar Blue growth, 48 h; growth inhibition, % (no concentration beside the values); 300,000 compounds, 0.57% hits;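 active means growth inhibition above about 58% in most replicates, limit read from the data, passing the limit was not always enough; inconclusive means exactly half the replicates above a set limit; inactive means most replicates below a set limit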;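 further: all wells also contain fluconazole at 8 µg/ml as a sub-toxic cotreatment; 0% = median of DMSO wells and 100% = median of geldanamycin control wells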
# ATG4B inhibitor: ATG4B (human) cysteine protease inhibition; 340,000 compounds, 0.51% hits; ATG4B cleavage of LC3-PLA2, NBD-HPC fluorescence, 1 h; Q9Y4P1; AID 504462; inhibition, % at 8.33 µM; in the data active means inhibition above about 40%
# SUMO Mot1 rescue: inhibitors of SUMOylation pathway: yeast Mot1-301 growth rescue. S. cerevisiae Mot1-301 growth rescue, ATP luminescence, 38.5C; percent above DMSO median, 100 means doubled. growth rescue, % at 18.8 µM. 320,000 compounds, 1% hits. AID 2716;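 active means every valid replicate shows activation above 250% relative to neutral control wells; inactive means the rest, any valid replicate at or below 250%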;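 further: OY570 slx delta 5 strain wells were the positive control but not used for scaling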
# NadD block: inhibitors of Staphylococcus aureus NadD | purified NadD enzyme, colorimetric absorbance read-out | inhibition, % at 20 µM | 360,000 compounds, 0.78% hits; in the data active means inhibition above about 26%
# FAS TE block: blocks the thioesterase domain of human fatty acid synthase; recombinant FAS-TE, OMFH fluorogenic substrate, fluorescence endpoint; 360,000 compounds, 0.67% hits; inhibition, % at 15 µM;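 active means compounds whose normalised, plate-corrected inhibition of enzyme fluorescence in the single-dose primary screen is 50% or more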;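 further: 0% = DMSO with enzyme and 100% = substrate without enzyme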
# Numbers without * were called inactive; ? = inconclusive; · = not tested or not shown.
SMILES,Calb FLC,ATG4B inhibitor,SUMO Mot1 rescue,NadD block,FAS TE block
CC1=C(C(=O)Nc2ccc(C)cc2C)C(c2ccc(Cl)cc2)n2nc(C(=O)OC(C)C)nc2N1 (configuration not stated),-3,-6,655*,3,-4
O=c1c2c([nH]c3ccccc13)CCCC2,-12,-9,3,-1,-6
Cc1ccc(C2=CSC3=NNC4(CCCCC4)NN23)cc1,111*,-7,·,10,-24
CCOC(=O)C(=O)NNc1ccc(F)cc1,0,3,413*,-4,-8
COc1ccc(N2C(=O)c3ccccc3C2=O)cc1,-4,-3,-2,1,3
COc1ccc(-n2nc3c(N4CCC(C(=O)NCc5ccccc5C)CC4)nnc(C)c3c2C)cc1,10,54*,7,5,4
O=C(Nc1nc2ccc(S(=O)(=O)N3CCCCC3)cc2s1)c1ccncc1,103*,1,-5,3,2
Cc1cc(NC(=O)CSc2nc3c(c(=O)n2-c2ccc(Cl)cc2)SCC3)no1,-3,12,-16,0,1
Cc1cccc(C)c1N=C1SC(CC(=O)Nc2c(C)cccc2C)C(=O)N1CCc1ccccn1 (configuration not stated),-3,5,468*,-6,3
N#Cc1ccccc1CSc1nnc(Cc2ccccc2)o1,5,-1,348*,-2,3
Cc1nc2sc(C(c3cccc(F)c3)N3CCCC(C)C3)c(O)n2n1 (configuration not stated),85*,-5,-11,1,-5
Cc1ccc(S(=O)(=O)NNC(=O)CCC(=O)Nc2ccc(C)c(C)c2)cc1,1,0,350*,1,-7
C#CCOCCOCCOCCNc1nc(N2CCN(C(=O)[C@H](Cc3ccc(O)cc3)n3cc([C@@H](N)C(C)CC)nn3)CC2)nc(N2CCN(C(=O)[C@H](Cc3cc4ccccc4[nH]3)n3cc([C@@H](N)C(C)CC)nn3)CC2)n1 (some centres not stated),9,-15,-3,34*,-13
O=C(N/N=C/c1sc2ccccc2c1O)c1cccc2ccccc12,88*,-11,-4,6,9
CCCc1cc(=O)oc2cc(C)cc(OCC(=O)Nc3cccnc3)c12,-8,-5,-5,4,8
O=C(/C=C/c1ccccc1)N/C(=C/c1ccccc1)C(=O)Nc1cccc(C(=O)O)c1,3,-4,-7,0,-3
C=Cc1ccc(Cn2c(C)c(C(=O)NCCC#N)sc2=O)cc1,·,·,·,-2,-6
O=C(Nc1ccncc1)c1ccc(Cl)cc1,-1,-3,6,-8,-7
Cc1ccc(NC(=O)COC(=O)c2ccco2)cc1S(=O)(=O)N1CCOCC1,·,-7,4,-10,-5
CCOCCCn1c(=N)c(C(N)=S)cc2c(=O)n3cccc(C)c3nc21,-13,-8,293,29,-7
CCOC(=O)C1CCN(S(=O)(=O)c2ccc3c4c(cccc24)C(=O)N3CC)CC1,·,10,9,3,11
C=CCn1c(C)cc(C(=O)CSc2nc(N)cc(N)n2)c1C,108*,-4,-1,-4,-4
Cn1c(=O)n(CC#N)c2ccccc21,102*,-14,-4,6,-6
CC(/C=C1\SC(=S)N(NC(=O)c2ccc(C)cc2)C1=O)=C\c1ccccc1,-39,1,15,30*,18
O=c1c(O)c(-c2cc(O)c(O)c(O)c2)oc2cc(O)cc(O)c12,·,-7,265*,9,7
SMILES,Calb FLC,ATG4B inhibitor,SUMO Mot1 rescue,NadD block,FAS TE block
O=C(Nc1cccc(Cl)c1)c1cc(N=Nc2ccc([N+](=O)[O-])cc2Cl)ccc1O,3,16,-26,50*,28
COc1cnc(-c2ccccn2)nc1Sc1ccccc1Cl,81*,13,·,12,-3
CCN(CC)S(=O)(=O)c1ccc(N2CCCC2)c(C(=O)OCC(=O)N2CCCC2)c1,22,4,4,1,-2
COc1ccc(NC(=O)NC2CCCc3ccccc32)c(OC)c1 (configuration not stated),9,15,-1,-5,0
COc1c(Cl)cc(Cl)cc1C(=O)Nc1ccc(CN2CCOCC2)cc1,-6,-5,356*,-1,-1
O=C(NCc1ccccc1)C(=O)Nc1nccs1,-2,10,-9,-3,-3
COc1ccc(C)cc1NC(=O)C(Sc1nnnn1C)c1ccccc1 (configuration not stated),95*,-9,-6,-9,-2
Cc1c(CCOC(=O)C23CC4CC(CC(C4)C2)C3)sc[n+]1Cc1ccccc1,57,0,16,-8,-6
Cc1ccc(C(=O)Nc2nnc(-c3ccco3)o2)cc1C,-15,0,7,9,-7
Oc1nc(Nc2ccccc2)sc1/C=C1\C=Nc2ccccc21,91*,15,24,1,0
COc1ccccc1N1CCN(C(=O)c2cc3cc(Cl)ccc3[nH]2)CC1,114*,-10,-7,0,20
CCc1c(C)sc(NC(=O)C2CC(c3c(F)cccc3Cl)=NO2)c1C#N (configuration not stated),32,32,-24,-7,30
CCn1ccnc1CN(C)Cc1c(C(=O)N2C[C@@H](C)O[C@@H](C)C2)nc2ccc(Cl)cn12,-6,12,-7,3,-4
Cc1cccc(C2=NN(c3ccccc3)[C@@H](C(=O)N3CCOC3=O)[C@@H]2c2ccccc2)c1,·,0,·,9,36
COC(=O)c1sccc1NC(=O)c1ccc(OC)cc1OC,21,34,420*,-6,4
O=C1OCCN1c1ccccc1,·,-9,·,-4,-8
COc1cccc(NC(=O)CN(C)C(=O)CSc2ccc3c(c2)OCCO3)c1,·,-3,13,-3,-1
O=C(O)c1ccc(Nc2cc(Cl)c3nonc3c2[N+](=O)[O-])cc1,36,0,131,-1,38
COc1cc(C(=O)OCc2cccc(OC)c2OC)ccc1OCC(=O)N1CCOCC1,·,7,8,-5,-4
COc1ccc2cc3c(N)nn(C(=O)c4ccc(F)cc4)c3nc2c1,15,-5,14,1,5
Cc1cc(-c2csc(NC(=O)c3cccc(S(=O)(=O)N(C)C)c3)n2)c(C)n1-c1ccccc1,1,-12,36,49*,6
COc1cc(OC)cc(C(=O)NNC(=O)C2CCCC2)c1,2,-4,331*,4,-3
CSc1nc(N(C)NC(=O)c2ccc(Cl)cc2)c2ccccc2n1,-2,-9,334*,-2,11
O=C1COc2ccc(S(=O)(=O)N3CCN(c4ccccc4F)CC3)cc2N1,-3,2,·,-9,9
CCCCCc1ccc(OCCCC[n+]2ccccc2)c(CCCCC)c1,100*,13,88,4,-12
CCOC(=O)c1cnc2c(ccc3ccccc32)c1NCCCN(C)C,10,-7,22,-11,1
CSc1nc(N(C)NC(=O)c2ccccc2)c2ccccc2n1,-1,5,162,-4,0
